pAkt inh = HTS Assay for Inhibitors of Akt Phophorylation: Primary Screen. activity change, % for hits at 50 µM. actives 0.32% (n = 360,000). AID 651550, 2012. Neuro2A IGF-stimulated pAkt S473 HTRF, 20 min; stronger effect = lower value; in the data active means activity change below about -80%; inconclusive means mostly about -51% to -80%
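Neuro2A cells (4,500/well, DMEM with 0.5% FBS) were treated with compound at a single 50 µM final concentration, stimulated with 6 nM IGF for 20 min at 37 °C, and lysed. Phospho-Akt Ser473 was read by HTRF as 665/615 ratio ×10^4.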
Menin MLL FP FL = qHTS Assay for Inhibitors Targeting the Menin-MLL Interaction in MLL Related Leukemias: Competition With Fluorescein Labeled MLL-derived Peptide. 290,000 tested, under 10 active. FP activity change, % at 61.4 µM. Fluorescence polarization, fluorescein-MLL peptide displacement from menin. AID 1766, 2009; active means well fitted curve in the direction sought with a large enough effect in the polarisation, not every such curve was filed as active; inconclusive means small, poorly fitted or top-dose-only effect, or effect the other way, or a change in a side signal; inactive means no such curve, though single readings can be large or run the other way; the % refers to the polarisation
MLL CXXC-DNA inh = qHTS Fluorescence Polarization Assay for Inhibitors of MLL CXXC domain - DNA interaction. MLL-CXXC / FITC-HOXA9 DNA fluorescence polarization. Potency, µM (top dose mostly 115 µM), hits mostly inhibitors. actives 0.037% (n = 290,000); active means well fitted inhibition curve with a large enough effect in the polarisation, with a control signal flat, not every such curve was filed as active; inconclusive means small, poorly fitted or top-dose-only effect, or effect the other way, or a change in a side signal; inactive means no such curve, though single readings can be large or run the other way; the % refers to the polarisation
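Steps: dispense CXXC domain solution (7 uM) → pin compounds or unlabeled HOX-A9 DNA control → 5 min ambient → add FLSN-HOX-A9 solution (50 nM) → spin → 30 min ambient → fluorescence polarization. Tris pH 7.5/NaCl/DTT/BSA buffer.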
S-ASM inh = Inhibitors of Secretory Acid Sphingomyelinase (S-ASM): qHTS. Sphingomyelin phosphodiesterase (Homo sapiens), P17405. placental ASM, HMU-PC fluorogenic substrate, 60 min. Potency, µM (highest dose often 57.5 µM), hits mostly inhibitors. actives 0.006% (n = 340,000). AID 504937, 2011; active means well fitted inhibition curve with a large enough effect; inconclusive means small, poorly fitted or top-dose-only effect; inactive means no such curve, though single readings can be large or run the other way
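qHTS format. ASM enzyme prepared from human placenta hydrolyses the fluorogenic substrate HMU-PC0 (9 uM final) over 60 min at 37 °C after a 10 min compound preincubation.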
Menin-MLL TR inh = qHTS Assay for Inhibitors Targeting the Menin-MLL Interaction in MLL Related Leukemias: Competition With Texas Red Labeled MLL-derived Mutant Peptide; O00255; Menin + Texas Red MLL mutant peptide, fluorescence polarization; Potency, µM (highest dose often 61.6 µM), usual class: inhibitors; actives 0.23% (n = 270,000); AID 1768, 2009; active means well fitted inhibition curve with a large enough effect in the polarisation, with a control signal flat, not every such curve was filed as active; inconclusive means small, poorly fitted or top-dose-only effect, or effect the other way, or a change in a side signal; inactive means no such curve, though single readings can be large or run the other way; the % refers to the polarisation
MBNL1-CUG inh = qHTS Assay for Inhibitors of MBNL1-poly(CUG) RNA binding. actives 0.036% (n = 280,000). AID 2675, 2010. Muscleblind-like protein 1 (Homo sapiens), Q9NR56. TR-FRET MBNL1-His/biotin-(CUG)12 binding, 665/545 ratio. Potency, µM (titrated, usually from 57.5 µM), usual class: inhibitors; active means well fitted inhibition curve with a large enough effect in the signal ratio, with a control signal flat, not every such curve was filed as active; inconclusive means small, poorly fitted or top-dose-only effect, or effect the other way, or a change in a side signal; inactive means no such curve, though single readings can be large or run the other way; the % refers to the signal ratio
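TR-FRET between His-tagged MBNL1 and biotin-(CUG)12 RNA, detected with Tb anti-His antibody (0.055 ng/ul) and streptavidin-XL665 (5 nM), 60 min at room temperature. Compounds titrated 92 nM to 58 uM; 665/545 nm ratio normalized to buffer and complex controls.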
A number is an active result; - = inactive; ? = inconclusive; . = no result shown. In the library only some 0.45% were active in any assay of this set; here they are far more common.

SMILES	pAkt inh	Menin MLL FP FL	MLL CXXC-DNA inh	S-ASM inh	Menin-MLL TR inh	MBNL1-CUG inh
CCCCC(=O)N1CCCC(c2nc3c(nnn3Cc3cc(C)ccc3C)c(=O)[nH]2)C1 (stereo not drawn)	-117.5%	-	-	-	-	-
Cc1cccc(NC(=O)c2cc(=O)c3ccccc3o2)n1	-116%	-	-	-	-	?
N#Cc1ccccc1OCC(=O)NC(N)=O	-111%	-	-	-	.	-
CC(C)c1nc2sc3c(NCc4ccco4)ncnc3c2c2c1COC(C)(C)C2	-104%	-	-	-	-	-
CC(C)c1nnc(NC(=O)c2nc(S(=O)(=O)Cc3ccc(F)cc3)ncc2Cl)s1	-	.	?	-	.	-
COc1ccccc1NC(=O)CCCCCN1C(=O)c2cccc([N+](=O)[O-])c2C1=O	-	-	-	-	-	?
Cc1nc(N2CCN(Cc3ccccc3)CC2)nc2c1C(=O)CC(C)C2 (stereo not drawn)	-109.5%	-	-	-	-	-
N#CC1=C(N)OC2=C(C(=O)CCC2)C1C1C=CCCC1 (stereo not drawn)	-110%	-	-	-	-	-
Cc1cc(C)nc(SCCCn2c(=O)[nH]c3ccccc32)n1	-125%	-	-	-	-	-
CCC(=O)N1CCc2cc(Br)cc(S(=O)(=O)CC(=O)OC)c21	-107%	-	-	-	-	-
CCc1cc(=O)[nH]c(SCC(=O)Nc2cc(C)on2)n1	-	.	.	-	.	.
CCOC(=O)C1=C(N)Oc2c(oc(CO)cc2=O)C1c1c(F)cccc1Cl (stereo not drawn)	-108.9%	-	-	-	-	-
CCN(CC)C(=O)CSc1n[nH]c(=O)n1CCc1ccccc1	-	-	-	-	-	-
CC1=C(CCC(=O)O)c2cc3nc(cc4[nH]c(cc5[nH]c(cc1n2)c(C)c5C(C)O)c(C)c4C(C)O)C(C)=C3CCC(=O)O (stereo not drawn)	.	-	.	.	?	.
O=C(Nc1ccc(F)cc1F)c1ccc2nc(N3CCOCC3)sc2c1	-	-	-	-	-	-
N=c1c(C(=O)NCc2ccccc2)cc2c(=O)n3ccccc3nc2n1CCCN1CCOCC1	-	-	-	-	-	?
CCOc1cc(OCC)cc(C(=O)NC(=S)Nc2cccc(C(F)(F)F)c2)c1	-	-	-	-	-	-
Cc1ccccc1C(=O)N1CCC(n2nccc2NC(=O)CCOc2ccccc2)CC1	-	.	-	-	.	-
Oc1ccc2ccccc2c1-c1sc(Nc2ccccc2)n[n+]1-c1ccc(F)cc1	-	?	?	-	16µM	-
COc1ccc(CCNS(=O)(=O)c2ccc(N3CCCC3=O)cc2)cc1	-	.	.	-	.	.
C=CCOc1ccc(CNn2cn[nH]c2=S)cc1OCC	-82.0%	-	-	-	-	-
O=c1[nH]nc(Sc2ncnc3sccc23)n1CCc1ccccc1	-98.8%	-	-	-	-	-
OCC1OC(n2nnc3ccccc32)C(O)C(O)C1O (stereo not drawn)	-92%	-	-	-	-	-
CSc1nccn1CC(=O)Nc1ccc(F)cc1	-114%	-	-	-	-	-
C=CCOc1ccc(CNn2cn[nH]c2=S)cc1OC	-	-	-	-	-	-
SMILES	pAkt inh	Menin MLL FP FL	MLL CXXC-DNA inh	S-ASM inh	Menin-MLL TR inh	MBNL1-CUG inh
O=c1c2ccccc2sn1-c1ccccc1	-107%	-	-	-	-	-
CCC(=O)N1CCCC1(C)C(=O)Nc1ccc(OC(F)F)cc1 (stereo not drawn)	-	.	.	.	.	.
O=C(Nc1nnc(Cc2ccccc2)s1)c1cccs1	-82%	-	-	-	-	-
O=C(Nc1ccccc1)C(Cc1cccs1)c1nn[nH]n1 (stereo not drawn)	-	-	-	-	-	-
CCc1ccc(S(=O)(=O)Nc2ccc(O)c3ccccc23)cc1	-	-	-	-	?	-
CC(=O)Nc1ccc(C(=O)CSc2ncn(-c3ccccc3)n2)cc1	-120%	-	-	-	-	-
CCO[C@@H]1OC(C(=O)N2CCN(Cc3ccccc3)CC2)=C[C@H](c2cn(C(C)=O)c3ccccc23)[C@H]1CCCO	-	-	-	-	?	-
CC(=O)Nc1ccc(Cc2ccncc2)cc1	-112.8%	-	-	-	-	-
CN(Cc1cnccn1)C(=O)CC1C(=O)NCCN1CC(c1ccccc1)c1ccccc1 (stereo not drawn)	-	-	-	-	-	-
COc1ccccc1-c1nnc(SCc2ccccn2)n1C	-	-	-	-	-	-
CSc1ccc(CNC(=O)Cn2nc(C)c3c(C)n(-c4ccc(C)cc4)nc3c2=O)cc1	.	-	-	-	-	-
Cc1ccc(N2C(=O)C3C4C=CC(C4)C3C2=O)cc1 (stereo not drawn)	-	-	-	-	-	-
CCOC(=O)C1CCN(S(=O)(=O)c2ccc(OC)c(C(=O)N3CCCCCC3)c2)CC1	-	-	-	-	?	-
Cc1ccc(S(=O)(=O)N2CCN(C(=O)CN3CCCCC3)C2)cc1	-101%	-	-	-	-	-
CCc1cc2c(=O)c(Oc3ccccc3F)c(C)oc2c(CN(C)C)c1O	-104%	-	-	-	-	-
CCS(=O)(=O)N1CCCC(C(=O)NC2CCCC2)C1 (stereo not drawn)	-	-	-	-	-	-
Cc1c(OCc2ccccc2)c(=O)ccn1Cc1ccc(Cl)cc1	-115%	-	-	-	-	-
COc1ccc(NC(=O)CN2C(=O)c3ccccc3Sc3ccc(C(=O)N4CCOCC4)cc32)c(OC)c1	-	-	-	-	-	-
O=C(Oc1ccc(F)cc1)c1ccc2c(=O)n3c(nc2c1)CCC3	-	.	.	-	.	.
Cc1c(/C(O)=C2/C(=O)C(=O)N(CCN3CCOCC3)C2c2ccco2)cnn1-c1ccccc1 (stereo not drawn)	-	.	.	-	.	.
O=C(Cn1nnc2ccccc2c1=O)Nc1ccc(S(=O)(=O)N2CCOCC2)cc1	-	-	-	-	?	-
CN(C)C(=S)c1ccc2ccccc2n1	-120%	-	-	-	-	-
COc1ccc(Cl)cc1NC(=O)NC1CCCCC1	-127%	-	-	-	?	-
COc1ccc2nc(N3CCC(C)CC3)c(C#N)cc2c1	-103%	?	-	-	-	-
CC1CC(C)CN(C(=O)Cn2nnc(-c3ccccc3)n2)C1 (stereo not drawn)	-	-	-	-	-	-
CCOC(=O)c1ccc(NC(=O)CC2C(=O)OCCN2CC)cc1 (stereo not drawn)	-	-	?	-	-	-

Compound activity as filed in PubChem.
